PubChem BioAssay (NCI)
About 79,000 compounds went through this panel and 15% of them were active in at least one assay; those are over-represented in the sample as a whole. A number with no mark means an inactive call. The source made the active and inactive calls. Rule as the data show it: active = growth inhibition above about 70%; inactive = the rest.

Experiments:
[1] = NCI Yeast Anticancer Drug Screen. Data for the rad50 strain (AID 155);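 also: 0% = growth of vehicle-only cultures of the same strain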; conditions: S. cerevisiae rad50 strain growth inhibition; at 50.0 µM; active compounds read high
Procedure, shortened: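 Inhibition values express reduced yeast growth in compound-treated cultures relative to vehicle-treated controls.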

[2] = NCI Yeast Anticancer Drug Screen. Data for the mec2-1 strain (AID 157); conditions: S. cerevisiae mec2-1 strain, at 50.0 µM, active compounds read high
Procedure, shortened: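 Compounds were applied to mec2-1 yeast cells. Their growth was then compared with that of vehicle-treated cultures to give growth inhibition.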

[3] = NCI Yeast Anticancer Drug Screen. Data for the sgs1 mgt1 strain (AID 161);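 also: 0% = growth of cultures given vehicle only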; conditions: S. cerevisiae sgs1 mgt1 strain, at 50.0 µM, active compounds read high
Procedure, shortened: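 Percent growth inhibition was derived by comparing compound-exposed mutant yeast with vehicle-exposed cultures. The strain carries alterations in DNA damage repair.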

[4] = NCI Yeast Anticancer Drug Screen. Data for the cln2 rad14 strain (AID 165);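 also: 0% = growth equal to vehicle treated cultures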; conditions: S. cerevisiae cln2 rad14 strain, at 50.0 µM, active compounds read high
Procedure, shortened: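 Strain: cln2 rad14 yeast, altered in cell cycle control and DNA damage repair. Read-out: growth inhibition vs vehicle.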

[5] = NCI Yeast Anticancer Drug Screen. Data for the bub3 strain (AID 167); conditions: S. cerevisiae bub3 mutant strain, at 50.0 µM, active compounds read high
Procedure, shortened: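 Steps: expose the mutant yeast strain to compound; grow alongside vehicle-treated cultures; measure growth; express inhibition against the vehicle cultures.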

[6] = NCI Yeast Anticancer Drug Screen. Data for the mlh1 rad18 strain (AID 175); conditions: S. cerevisiae mlh1 rad18 strain growth inhibition; at 50.0 µM; active compounds read high
Procedure, shortened: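 A repair-deficient yeast strain is exposed to test compound, and growth is scored relative to vehicle-treated controls.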

| SMILES | growth inhibition [1] | growth inhibition [2] | growth inhibition [3] | growth inhibition [4] | growth inhibition [5] | growth inhibition [6] |
| --- | --- | --- | --- | --- | --- | --- |
| COCCCn1cnn2c(=O)c3ccccc3nc2c1=O | -12% | 2.85% | 23.8% | 12.4% | 21.3% | 6.25% |
| COc1cccc(OC(=O)Nc2ccccc2)c1 | 2.6% | -10.6% | -9.85% | -41.3% | -20.6% | 3.25% |
| [O-]c1c2c(nn1-c1ccc(Cl)cc1)c1ccccc1c[n+]2Cc1ccccc1 | -6.1% | -20.6% | -11.2% | -2.5% | 11.4% | -16.2% |
| CCN(CC)C(=O)CCn1ccc(=O)[nH]c1=O | -52.4% | -33.4% | -25.8% | 9.55% | -2.75% | -5.35% |
| O=C1c2sccc2[C@H](NC(=O)C(F)(F)F)[C@@H]1Cl | 4.5% | 3.45% | 1.1% | 25.1% | 7.25% | 18.6% |
| COc1cc2nc(C)oc(=O)c2cc1OC | 19.1% | -16.8% | 10.9% | -28.4% | -12.3% | 0.85% |
| Cc1cc2c(c(C)c1O)C(C)(C)CN2C(=O)C(C)(C)C | -12.2% | -53% | 2.55% | -8.85% | 2.1% | -10.9% |
| O=[N+]([O-])c1cc(F)cc(I)c1 | -3.15% | -38.6% | 2.15% | 15.8% | 4.25% | -5% |
| c1ccc(-c2nc3n(n2)CCC(c2ccccc2)S3)cc1 (stereo not given) | -7.95% | -18.1% | -15.5% | 3.9% | 6.1% | -8.75% |
| O=C(O)CCN(CCC(=O)O)S(=O)(=O)c1ccccc1 | -4.55% | -43.4% | -4.65% | -103% | -17.6% | 22.9% |
| CC(=O)Nc1ccc(-c2nnc(SCC(=O)Nc3ccccc3)o2)cc1 | 2.3% | 6.8% | -4.95% | -1.8% | -14.6% | -8.55% |
| CC(C)=CCC/C(C)=C/c1cc(C(=O)O)c2c(ccc3ccccc32)n1 | 9.6% | 10.5% | 6.7% | 11.3% | 25.1% | 14.3% |
| O=C(NCCCl)Nc1[nH]c(=O)ncc1Cl | -12.2% | -13.2% | -16.5% | -30.6% | -12.4% | -3.15% |
| COc1cc2c(cc1OC)C(C(c1ccccc1)c1ccccc1)N(C)CC2 (stereo not given) | 9.9% | 9.25% | -16.7% | 20.6% | 3.25% | 20.6% |
| CC(=O)OCC(=O)c1cc(C)n(C)c(=O)c1CN1C(=O)c2ccccc2C1=O | -10.7% | 9.05% | 2.2% | -36.3% | 10.6% | -12.7% |
| COc1ccc(C2NCCCC2c2ccccc2)cc1 (stereo not given) | -46.3% | -29.4% | -2.65% | 14.8% | -40.2% | -11.1% |
| CCN(CC)Cc1ccccc1COC(=O)c1ccc(OC)cc1 | -0.1% | -3.45% | 14.8% | -15.2% | -7.25% | 11.3% |
| COc1ccn(C2OCCC(OC(C)=O)C2O)c(=O)n1 (stereo not given) | -19.8% | -24.1% | 6.25% | -22.9% | 0.4% | 11.7% |
| CCCCOc1ccc(C=Nc2ccc(C)cc2)cc1 | -6.15% | -6.2% | -2.45% | -8.5% | 7.3% | -20.7% |
| COc1ccc(C(=O)/C(Br)=C\C(=O)O)cc1 | 16.8% | 24.4% | 5.4% | 28.6% | 23.9% | 7% |

| SMILES | growth inhibition [1] | growth inhibition [2] | growth inhibition [3] | growth inhibition [4] | growth inhibition [5] | growth inhibition [6] |
| --- | --- | --- | --- | --- | --- | --- |
| CCN(CC)CCN(C)CCN(CC)CC | 14.1% | 1.7% | 18.6% | 9.8% | 38.7% | 17.6% |
| CCO/C=C1\SC(=S)N(CCc2ccc(OC)c(OC)c2)C1=O | -0.85% | -6.85% | -10.9% | -2.2% | -5.6% | -10.5% |
| CN(C)c1nc(=O)c2ccccc2o1 | -41% | -14.1% | -28.4% | -36.5% | -7.75% | -5.05% |
| CC1(C)OC2C(CO)OC(n3ccc(N)nc3=O)C2O1 (stereo not given) | -33% | -12% | 2.15% | -29.9% | 10.6% | -1.75% |
| CCOCC1c2ccccc2CCN1Cc1c[nH]c2ccccc12 (stereo not given) | 9.65% | -21.2% | -2.85% | -5.15% | 0.6% | -4.55% |
| CC1(C)c2ccccc2C(=O)C12CCC(=O)CC2 | 9.2% | -3.4% | 18.8% | 26.4% | 18.9% | 17.5% |
| Nc1nc(-c2cc(-c3ccco3)nc(N)n2)cc(-c2ccco2)n1 | -8.2% | -13.6% | -20.8% | -17.8% | -35.6% | -17.6% |
| CON(C)c1nc2ccccc2o1 | -22.1% | -8.45% | -9% | -16.8% | -2.3% | -17.6% |
| COc1ccc(CCNC(=S)N/C=C\c2nc3ccccc3[nH]c2=O)cc1OC | 11.1% | 2.8% | 6.15% | 11.3% | 8% | 19.9% |
| CC1(C)N=C(N)N=C(N)N1c1ccc(CCCCc2ccccc2)cc1 | 99.6% (active) | 99.7% (active) | 99.8% (active) | 99.3% (active) | 50% | 46.1% |
| CCCCCOC(=O)OC(C)CNC(=O)C(C)OC(=O)OCCCCC (stereo not given) | -17.4% | -33.5% | -12.5% | -61.4% | -9.5% | -29.4% |
| O=C(S)C(=O)Cc1cn[nH]n1 | -3.95% | -1.9% | -4.5% | 6.15% | -7.25% | -26.8% |
| COC(=O)C(c1ccccc1)S(=O)(=O)c1ccccc1 (stereo not given) | -2.75% | -13.3% | 3.6% | -2.75% | -21.4% | -5.5% |
| Cc1ccc(N=C(c2ccccc2)c2ccc([N+](=O)[O-])cc2)cc1 | -16.6% | -7.05% | -21.7% | -26.9% | 21.4% | -11.8% |
| CN(C)c1ccc(/C=C(\C#N)c2c(Cl)cccc2Cl)cc1 | -13.9% | -8.55% | -11.1% | -25.4% | 8.3% | -5.75% |
| CCCc1ccc(OCC(=O)O)c(OC)c1 | -2.45% | -1.25% | 0.95% | 4.4% | -22.5% | -7.45% |
| CCCCC(=O)Nc1ccc(Cl)cc1 | 18.2% | 7.8% | 6.5% | 8.2% | -19.9% | 11.7% |
| N#CCc1ccc(Nc2cc(=O)[nH]c(=O)[nH]2)cc1 | -7.5% | 1.5% | 3.65% | -35.1% | -7.5% | -7.55% |
| [N-]=[N+]=Nc1ccccc1C(=O)NCCCNC(=O)c1ccccc1N=[N+]=[N-] | -0.25% | -23.1% | 25% | 1.8% | 19.4% | 16% |
| CCOC(=O)C1C(C)=CC(=O)CC1C (stereo not given) | 19.8% | 1.65% | 21.9% | -4.8% | 4.5% | 4.45% |
